The nature of experiment [1]: Human pregnane X receptor (PXR) small molecule agonists, qHTS cell viability counter screen (AID 1346977). Note: nearly all actives have a fitted effect of over 50% in size. Put shortly:
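HepG2 cells stably carrying the PXR-Luc reporter are cultured with 5% charcoal-stripped FBS and treated with compounds for 24hr. CellTiter-Fluor is added at 23hr and fluorescence is read after 1hr.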
In general terms: In qHTS, concentration-response curves come from the screen itself.

A short description of experiment [2]: Caspase-3/7 induction in HepG2 cells by small molecules, qHTS assay (AID 1346978). Note: nearly all actives have a fitted effect of over 15% in size. Put shortly: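 Caspase-3/7 induction was measured by Caspase-Glo 3/7 luminescence (30 min, room temperature) after a 17 hr compound exposure of wild-type HepG2 cells seeded at 2,000 per well and pre-incubated 5 hr.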
A short description of experiment [3]: Caspase-3/7 induction in CHO-K1 cells by small molecules, qHTS cell viability counter screen (AID 1346979). Note: nearly all actives have a fitted effect of over 35% in size. Put shortly: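 Seeding: 1,500 CHO-K1 cells/well. Rest: 5hr, 37C. Treatment: compounds in DMSO, 16hr. Read: CellTiter-Fluor, 1hr, fluorescence.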
Experiment [4] is described as follows: Caspase-3/7 induction in CHO-K1 cells by small molecules, qHTS assay (AID 1346980). Note: nearly all actives have a fitted effect of over 15% in size. Put shortly: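 Luminescent Caspase-Glo 3/7 read (30min, room temperature) quantified apoptosis induction. Cells were wild-type CHO-K1, treated with compound for 17hr at 37 C and 5% CO2.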
Experiment [5] is described as follows: Caspase-3/7 induction in HepG2 cells by small molecules, qHTS cell viability counter screen (AID 1346981). Note: series mostly up to about 92 µM; nearly all actives have a fitted effect of over 30% in size. Put shortly: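 After a 5-hr attachment period at 37 C and 5% CO2, wild-type HepG2 cells received compounds in DMSO. Sixteen hours later CellTiter-Fluor was dispensed and the fluorescent signal quantified after a further hour.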
Experiment [6] concerns the target Cytochrome P450 2D6 (Homo sapiens) (UniProt P10635). The experiment is described as follows: Cytochrome P450 Family 2 Subfamily D Member 6 (CYP2D6) small molecule antagonists: luciferase reporter qHTS assay (AID 1671196). Note: series mostly up to about 120 µM; nearly all actives have a fitted effect of over 50% in size. Put shortly: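 Room-temperature luminescent CYP2D6 activity assay: compound preincubated 10 min with enzyme–substrate mix, NADPH-initiated reaction 1 h, detection reagent 20 min before reading.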
For orientation: Reporter assays use an easily measured gene product as a stand-in for the process of interest.

Experiment [7] addresses Cytochrome P450 2C19 (Homo sapiens) (UniProt P33261). Put plainly: Cytochrome P450 Family 2 Subfamily C Member 19 (CYP2C19) small molecule antagonists: luciferase reporter qHTS assay (AID 1671197). For activity change, negative = inhibition: series mostly up to about 120 µM. Note: nearly all actives have a fitted effect of over 65% in size. Note: potency is the fitted concentration of half-maximal effect. Put shortly:
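Light output is proportional to CYP2C19 activity: proluciferin substrate is converted to luciferin, then detected by a luciferin detection reagent that also stops the 1 h, 37C NADPH-driven reaction. Ketoconazole serves as positive control.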

For experiment [8], the target named is Cytochrome P450 2C9 (Homo sapiens) (UniProt P11712). The experiment is described as follows: Cytochrome P450 Family 2 Subfamily C Member 9 (CYP2C9) small molecule antagonists: luciferase reporter qHTS assay (AID 1671198). For activity change, negative = inhibition: series mostly up to about 120 µM. Note: nearly all actives have a fitted effect of over 50% in size. Note: potency is the fitted concentration of half-maximal effect. Put shortly: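 Enzyme-substrate mix preincubated with compound 10 min at room temperature; reaction started with NADPH regeneration solution, 1 h 37C. Luminescent luciferin product read after 20 min detection reagent.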

The target of experiment [9] is Cytochrome P450 1A2 (Homo sapiens) (UniProt P05177). The experiment is described as follows: Cytochrome P450 Family 1 Subfamily A Member 2 (CYP1A2) small molecule antagonists: luciferase reporter qHTS assay (AID 1671199). For activity change, negative = inhibition: series mostly up to about 120 µM. Note: nearly all actives have a fitted effect of over 50% in size. Note: potency is the fitted concentration of half-maximal effect. Put shortly:
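Room-temperature CYP1A2 reaction with proluciferin substrate: compounds added from DMSO, 10 min preincubation, NADPH regeneration for 1 h. Luciferin detection reagent then added; luminescence recorded as RLU.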

The target in experiment [10] is Voltage-gated inwardly rectifying potassium channel KCNH2 (Homo sapiens) (UniProt Q12809). Put plainly: Human Ether-a-go-go-Related Gene (hERG) channel small molecule antagonists: fluorescence cell-based qHTS assay (AID 1671200). Put shortly:
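First, 1000 cells per well are seeded and cultured overnight at 37 C. Next, FluxOR II dye is loaded for 1 h at room temperature, protected from light. After 10 more minutes, stimulus is added and fluorescence is read.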
For orientation: Block of hERG is tested as a sign of cardiac risk.

Experiment [11] concerns the target Cytochrome P450 3A4 (Homo sapiens) (UniProt P08684). The experiment is described as follows: Cytochrome P450 Family 3 Subfamily A Member 4 (CYP3A4) small molecule antagonists: luciferase reporter qHTS assay (AID 1671201). Put shortly: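 Enzyme and proluciferin substrate are mixed with test chemicals for 10 min, then NADPH regeneration system drives turnover for 1 h at room temperature. A detection reagent halts the reaction; luminescence after 20 min gives relative activity.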

The target of experiment [12] is Nuclear receptor subfamily 1 group I member 2 (Homo sapiens) (UniProt O75469). The experiment is described as follows: Human pregnane X receptor (PXR) small molecule agonists, qHTS assay (AID 1346982). Note: nearly all actives have a fitted effect of over 35% in size. Put shortly: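 Tox21 qHTS; PXR-Luc HepG2; compounds pinned from DMSO; 24 hr, 37 C; ONE-Glo luciferase detection, 30 min room temperature.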
Experiment [13] has the same target. The experiment is described as follows: CYP3A4 induction through human pregnane X receptor (PXR) by small molecules, qHTS assay (AID 1346984). Note: nearly all actives have a fitted effect of over 40% in size. Put shortly:
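Cells (DPX-2; HepG2 with PXR element plus CYP3A4-promoter luciferase) settled 5hr, then were treated 24hr at 37C. A 3hr, 3uM-final Luciferin-IPA step preceded luminescence measurement with One-Glo.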

The target is the same in experiment [14]. Put plainly: Human pregnane X receptor (PXR) activation by small molecules, qHTS assay (AID 1346985). Note: nearly all actives have a fitted effect of over 40% in size. Note: potency is the fitted concentration of half-maximal effect. Put shortly: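 DPX-2 cells (HepG2 co-transfected with a PXR response element and a CYP3A4-promoter luciferase construct) were seeded at 2,000 per well, rested 5 hr at 37C, then exposed to DMSO-dissolved compounds for 24 hr. Activation was read as luciferase luminescence.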

Experiment [15] deals with Nuclear receptor subfamily 1 group I member 2 (Rattus norvegicus) (UniProt Q9R1A7). Put plainly: Rat pregnane X receptor (rPXR) activation by small molecules, qHTS assay (AID 1346983). Note: nearly all actives have a fitted effect of over 20% in size. The note with it: rPXR luciferase reporter cells, One-Glo luminescence, 24 h; max activation: active compounds read high. Put shortly: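 Luminescent readout (One-Glo luciferase, 30 min room temperature) followed 24 hr compound treatment at 37 C of rPXR cells plated 2,000 per well and preincubated 5hr; qHTS format with compounds delivered in DMSO.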

Values without a mark were called inactive. Inconclusive results are not listed. The source made the active and inactive calls. Calls come from the whole dose curve; as a rule, active = well fitted curve in the direction sought with a large enough effect in the repeat runs; inconclusive = weak or mixed curves; inactive = no such curve, though single readings can be large; an effect the other way counts as inactive or inconclusive.
% is set by controls: 0 for no effect and ±100 for the full control effect.

Sequence of Voltage-gated inwardly rectifying potassium channel KCNH2 (Homo sapiens) (Q12809 whole entry, looked up): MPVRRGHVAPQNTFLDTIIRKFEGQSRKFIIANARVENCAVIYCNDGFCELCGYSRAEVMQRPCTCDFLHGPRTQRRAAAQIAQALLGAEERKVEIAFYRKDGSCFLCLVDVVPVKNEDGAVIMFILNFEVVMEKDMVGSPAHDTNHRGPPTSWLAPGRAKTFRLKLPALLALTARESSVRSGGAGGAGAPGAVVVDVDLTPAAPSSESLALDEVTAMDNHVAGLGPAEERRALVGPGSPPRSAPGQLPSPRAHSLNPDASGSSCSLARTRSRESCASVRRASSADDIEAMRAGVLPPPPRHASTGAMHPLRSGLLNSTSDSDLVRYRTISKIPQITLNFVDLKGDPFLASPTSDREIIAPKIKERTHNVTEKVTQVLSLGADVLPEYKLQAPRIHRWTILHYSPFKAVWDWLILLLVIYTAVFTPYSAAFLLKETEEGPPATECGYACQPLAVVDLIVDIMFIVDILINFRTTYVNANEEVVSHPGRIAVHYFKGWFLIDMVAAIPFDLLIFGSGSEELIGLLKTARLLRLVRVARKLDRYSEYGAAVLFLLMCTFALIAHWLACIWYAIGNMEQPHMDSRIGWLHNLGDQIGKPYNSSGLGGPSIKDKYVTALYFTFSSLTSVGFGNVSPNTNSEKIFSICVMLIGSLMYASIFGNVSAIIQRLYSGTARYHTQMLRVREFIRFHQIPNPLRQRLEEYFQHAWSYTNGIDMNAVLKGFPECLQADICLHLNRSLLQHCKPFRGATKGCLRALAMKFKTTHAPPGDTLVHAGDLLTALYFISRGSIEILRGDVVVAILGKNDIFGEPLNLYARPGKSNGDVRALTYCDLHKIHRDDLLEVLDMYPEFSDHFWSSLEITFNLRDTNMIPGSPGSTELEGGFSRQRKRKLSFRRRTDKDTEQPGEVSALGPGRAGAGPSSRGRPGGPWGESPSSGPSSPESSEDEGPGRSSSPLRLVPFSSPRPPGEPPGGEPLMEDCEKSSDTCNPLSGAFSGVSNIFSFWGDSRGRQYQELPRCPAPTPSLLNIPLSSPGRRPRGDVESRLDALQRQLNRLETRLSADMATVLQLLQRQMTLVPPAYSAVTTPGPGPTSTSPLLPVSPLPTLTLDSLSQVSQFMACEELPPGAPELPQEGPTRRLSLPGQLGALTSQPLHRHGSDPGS
Sequence of Cytochrome P450 1A2 (Homo sapiens) (P05177 whole entry, looked up): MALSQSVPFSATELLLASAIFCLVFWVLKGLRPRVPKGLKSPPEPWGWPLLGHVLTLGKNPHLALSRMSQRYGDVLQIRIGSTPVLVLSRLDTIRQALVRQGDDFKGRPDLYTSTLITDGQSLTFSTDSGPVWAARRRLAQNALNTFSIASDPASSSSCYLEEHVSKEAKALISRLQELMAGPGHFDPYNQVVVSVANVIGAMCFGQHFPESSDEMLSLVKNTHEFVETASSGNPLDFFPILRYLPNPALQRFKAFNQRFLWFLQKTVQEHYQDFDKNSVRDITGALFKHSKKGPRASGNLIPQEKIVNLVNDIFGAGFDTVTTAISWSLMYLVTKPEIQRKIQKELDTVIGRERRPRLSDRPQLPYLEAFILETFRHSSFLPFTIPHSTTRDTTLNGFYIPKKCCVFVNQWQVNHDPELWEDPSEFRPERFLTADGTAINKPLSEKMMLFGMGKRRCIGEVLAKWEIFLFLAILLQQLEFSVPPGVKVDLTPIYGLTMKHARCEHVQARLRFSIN
Sequence of Cytochrome P450 3A4 (Homo sapiens) (P08684 whole entry, looked up): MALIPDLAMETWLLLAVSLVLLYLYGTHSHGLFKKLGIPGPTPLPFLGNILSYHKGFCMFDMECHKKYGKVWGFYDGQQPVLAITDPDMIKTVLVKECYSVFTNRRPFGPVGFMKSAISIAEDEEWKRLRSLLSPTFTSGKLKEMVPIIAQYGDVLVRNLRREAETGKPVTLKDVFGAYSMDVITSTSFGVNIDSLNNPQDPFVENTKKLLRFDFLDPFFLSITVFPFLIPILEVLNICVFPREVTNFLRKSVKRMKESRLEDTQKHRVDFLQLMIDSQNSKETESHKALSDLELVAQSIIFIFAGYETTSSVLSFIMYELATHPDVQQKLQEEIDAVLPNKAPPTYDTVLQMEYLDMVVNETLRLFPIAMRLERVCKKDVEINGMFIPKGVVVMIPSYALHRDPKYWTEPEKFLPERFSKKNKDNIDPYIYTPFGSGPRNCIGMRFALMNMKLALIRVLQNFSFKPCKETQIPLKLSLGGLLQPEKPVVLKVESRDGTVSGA
Sequence of Nuclear receptor subfamily 1 group I member 2 (Homo sapiens) (O75469 whole entry, looked up): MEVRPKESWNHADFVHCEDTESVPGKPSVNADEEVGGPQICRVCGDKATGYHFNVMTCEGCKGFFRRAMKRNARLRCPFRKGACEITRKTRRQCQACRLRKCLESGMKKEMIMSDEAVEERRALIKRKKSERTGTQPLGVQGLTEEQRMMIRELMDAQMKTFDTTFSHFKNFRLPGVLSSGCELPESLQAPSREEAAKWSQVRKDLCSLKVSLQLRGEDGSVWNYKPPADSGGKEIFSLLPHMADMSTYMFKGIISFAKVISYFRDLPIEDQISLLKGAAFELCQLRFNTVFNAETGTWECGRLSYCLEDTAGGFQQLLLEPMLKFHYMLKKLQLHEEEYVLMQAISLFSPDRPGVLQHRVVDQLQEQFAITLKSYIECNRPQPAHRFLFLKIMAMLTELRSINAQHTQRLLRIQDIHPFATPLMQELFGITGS
Sequence of Nuclear receptor subfamily 1 group I member 2 (Rattus norvegicus) (Q9R1A7 whole entry, looked up): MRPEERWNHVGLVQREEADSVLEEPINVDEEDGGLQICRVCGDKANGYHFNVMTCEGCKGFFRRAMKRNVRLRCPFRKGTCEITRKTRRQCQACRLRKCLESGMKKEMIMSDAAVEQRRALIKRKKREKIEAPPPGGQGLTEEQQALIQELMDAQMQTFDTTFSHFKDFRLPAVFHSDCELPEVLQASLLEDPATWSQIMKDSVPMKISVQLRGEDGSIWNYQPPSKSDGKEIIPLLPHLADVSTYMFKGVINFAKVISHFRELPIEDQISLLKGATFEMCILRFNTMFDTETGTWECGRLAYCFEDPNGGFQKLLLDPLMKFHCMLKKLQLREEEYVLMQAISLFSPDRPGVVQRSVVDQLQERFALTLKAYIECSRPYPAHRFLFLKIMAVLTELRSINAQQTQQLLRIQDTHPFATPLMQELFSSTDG
Sequence of Cytochrome P450 2D6 (Homo sapiens) (P10635 whole entry, looked up): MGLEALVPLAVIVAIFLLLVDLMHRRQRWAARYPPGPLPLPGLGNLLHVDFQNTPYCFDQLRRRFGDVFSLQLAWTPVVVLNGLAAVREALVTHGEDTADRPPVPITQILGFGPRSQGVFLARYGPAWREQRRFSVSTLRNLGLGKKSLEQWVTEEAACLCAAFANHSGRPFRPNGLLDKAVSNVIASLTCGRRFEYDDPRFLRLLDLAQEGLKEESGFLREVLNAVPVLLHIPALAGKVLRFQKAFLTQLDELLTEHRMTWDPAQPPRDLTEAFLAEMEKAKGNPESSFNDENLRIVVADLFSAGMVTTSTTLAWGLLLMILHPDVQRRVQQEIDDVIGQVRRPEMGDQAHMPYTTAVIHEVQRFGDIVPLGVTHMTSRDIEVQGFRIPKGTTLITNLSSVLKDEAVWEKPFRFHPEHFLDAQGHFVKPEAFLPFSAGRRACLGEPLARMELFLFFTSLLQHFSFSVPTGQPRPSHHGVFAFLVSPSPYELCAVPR
Sequence of Cytochrome P450 2C19 (Homo sapiens) (P33261 whole entry, looked up): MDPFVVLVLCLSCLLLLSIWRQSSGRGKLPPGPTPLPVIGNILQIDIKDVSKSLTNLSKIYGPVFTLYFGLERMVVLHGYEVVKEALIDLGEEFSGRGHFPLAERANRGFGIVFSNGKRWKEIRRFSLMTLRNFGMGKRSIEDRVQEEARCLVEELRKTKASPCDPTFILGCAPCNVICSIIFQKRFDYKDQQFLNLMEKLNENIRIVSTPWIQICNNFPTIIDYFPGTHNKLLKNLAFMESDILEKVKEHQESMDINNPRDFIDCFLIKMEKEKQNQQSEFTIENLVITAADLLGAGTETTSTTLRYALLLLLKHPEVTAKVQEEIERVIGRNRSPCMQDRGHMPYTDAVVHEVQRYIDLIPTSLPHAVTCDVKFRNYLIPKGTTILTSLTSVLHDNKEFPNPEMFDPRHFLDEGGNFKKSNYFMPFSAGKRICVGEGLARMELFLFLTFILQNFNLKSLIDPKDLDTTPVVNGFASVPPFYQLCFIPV
Sequence of Cytochrome P450 2C9 (Homo sapiens) (P11712 whole entry, looked up): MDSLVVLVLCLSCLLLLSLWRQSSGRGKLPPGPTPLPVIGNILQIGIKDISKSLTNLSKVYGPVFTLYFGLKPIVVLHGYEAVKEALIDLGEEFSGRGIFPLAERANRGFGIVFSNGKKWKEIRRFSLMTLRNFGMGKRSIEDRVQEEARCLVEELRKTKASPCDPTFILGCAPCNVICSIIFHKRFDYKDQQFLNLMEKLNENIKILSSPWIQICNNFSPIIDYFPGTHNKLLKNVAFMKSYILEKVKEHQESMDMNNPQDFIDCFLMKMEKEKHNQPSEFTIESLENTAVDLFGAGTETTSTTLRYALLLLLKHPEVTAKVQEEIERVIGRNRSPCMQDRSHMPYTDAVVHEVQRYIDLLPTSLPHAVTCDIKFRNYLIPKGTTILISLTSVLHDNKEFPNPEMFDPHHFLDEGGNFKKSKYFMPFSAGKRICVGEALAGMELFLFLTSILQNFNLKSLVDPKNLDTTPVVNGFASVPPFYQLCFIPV

For `CCC(C(=O)NC(=O)NC(C)=O)c1ccccc1` (stereo unspecified), the Potency entry in [1], in [3], in [5], in experiment [6], in experiment [7] and in experiment [8] was “inactive” in each case. Moreover, the Potency entry in experiment [9], in [10] and in experiment [11] was “inactive” throughout. The molecule was classed as inactive in experiment [2] and in experiment [4].
Consider `N[C@@H](CCC(=O)O)C(=O)O`, for which the Potency entry in experiment [1], in experiment [3], in experiment [5], in experiment [12], in experiment [10] and in experiment [11] was “inactive” in each case. In addition, the result in [2] and in experiment [4] was inactive. Besides, the Potency in [7] is 71 µM (active); in [9], 39.9 µM (active).
`CCCCCCCC1CCCC1=O` (stereo unspecified): the Potency result in experiment [1], in [3], in experiment [5], in experiment [12], in [9] and in experiment [10] was “inactive” in each case. Moreover, in experiment [11], the Potency entry was “inactive”. Further, the molecule was classed as inactive in experiment [2] and in [4]. Besides, in experiment [7], the Potency was 39.9 µM (active).
As to `CCCCCCC1CCC(=O)O1` (stereo unspecified), the Potency result in experiment [1], in experiment [3], in experiment [5], in experiment [12], in experiment [6] and in experiment [11] was “inactive” each time. The call in [2] and in experiment [4] was inactive.
Take `CCOC(=O)c1cnc2c(cnn2CC)c1NN=C(C)C`: the Potency result in experiment [1], in experiment [3], in [5] and in experiment [13] was “inactive” throughout. The molecule was classed as inactive in experiment [2] and in experiment [4]. For the same molecule, the Potency in experiment [14] is 8.91 µM (active); in experiment [7] it was 30.9 µM (active); in experiment [9], 2.04 µM (active).
In the case of `CCCc1nn(C)c2c(=O)[nH]c(-c3cc(S(=O)(=O)N4CCN(C)CC4)ccc3OCC)nc12`, the Potency result in experiment [1], in experiment [3], in experiment [5], in [6], in experiment [7] and in experiment [9] was “inactive” throughout. For the same molecule, the outcome in experiment [2] and in [4] was inactive. Also, in [8], the Potency is 30.9 µM (active).
For the molecule `CCC(C)(CN(C)C)OC(=O)c1ccccc1` (stereo unspecified), the Potency result in experiment [1], in experiment [3] and in [5] was “inactive” throughout. Moreover, the call in [2] and in experiment [4] was inactive. For the same molecule, the max activation in experiment [15] is -1.69%.
Take `COc1cc(C)nc(-n2nc(C)cc2OC)n1`: the Potency result in experiment [1], in [3], in [5] and in experiment [10] was “inactive” in each case. In addition, the molecule was called inactive in experiment [2] and in experiment [4]. Also, the max activation in [15] was 0.673%.
With `CCCCCCCCCCOc1cc2c(=O)c(C(=O)OCC)c[nH]c2cc1OCC`, the activity change, negative = cytotoxicity in experiment [1] is -1.67% [at 8.39 µM]; in experiment [3], 0.813% [at 8.39 µM]; in experiment [5], 2.55% [at 8.39 µM]. Also, the caspase activation in [2] was 0.159% [at 8.39 µM]. The caspase-3/7 activation in experiment [4] was 1.97% [at 8.39 µM]. For the same molecule, in experiment [15], the max activation was -1.23%. Also, the Potency entry in [13] and in experiment [14] was “inactive” in each case. The activity change, negative = inhibition was -50% [at 10.5 µM] in experiment [6]; 52.8% [at 10.5 µM] in experiment [7]; 6.88% [at 10.5 µM] in experiment [8]; 7.05% [at 10.5 µM] in experiment [9]; 1.67% [at 6.97 µM] in [10]; 13.5% [at 10.5 µM] in experiment [11].
For `CC(=O)c1ccc2ccccc2c1`, the Potency result in [1], in experiment [3], in experiment [5], in [12], in experiment [8] and in experiment [11] was “inactive” throughout. The result in experiment [2] and in experiment [4] was inactive. Moreover, the Potency was 28.3 µM (active) in experiment [7] and 7.96 µM (active) in [9].
Take `CCCc1ncc(C[n+]2ccccc2C)c(N)n1`: the Potency result in [1], in experiment [3], in experiment [5], in [6], in experiment [7] and in experiment [8] was “inactive” each time. The Potency result in [9], in experiment [10] and in experiment [11] was “inactive” throughout. For the same molecule, the call in experiment [2] and in experiment [4] was inactive. For the same molecule, the max activation in [15] is -3.34%.

The values are drawn from PubChem BioAssay (Tox21).
